Laboratory results from PubChem BioAssay (Tox21).
Inconclusive results are not listed. The source holds several records for some structures; these can differ, active in one and inactive in another. Calls of active or inactive are those of the source. Unless noted, calls follow the shape of the dose curve; as a rule, active = well fitted curve in the direction sought with a large enough effect in the repeat runs; inconclusive = weak or mixed curves; inactive = no such curve, though single readings can be large; an effect the other way counts as inactive or inconclusive.

Tests used:
[1] = qHTS assay for small molecule agonists of the p53 signaling pathway - cell viability (AID 651633; calls by dose curve; also: nearly all actives have a fitted effect of over 30% in size; also: potency is read from the fitted curve at half-maximal effect); settings: p53RE-bla HCT-116 viability, ATP luminescence, 16 h; series mostly up to 83.3 µM
Summary of the method: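 Viability counter-read: CellTiter-Glo luminescence (30 min, room temperature) in the same p53RE-bla plates. These plates had been exposed to compounds for 16 h at 37 C.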

[2] = qHTS assay for small molecules that induce genotoxicity in human embryonic kidney cells expressing luciferase-tagged ATAD5 - cell viability (AID 651634; calls by dose curve; also: nearly all actives have a fitted effect of over 25% in size); settings: HEK293T ATAD5-luc cells viability, CellTiter-Fluor, 15.5 h; series mostly up to 83.3 µM
Summary of the method: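 Live-cell protease activity (CellTiter-Fluor, fluorescence) indicates viability. HEK293T cells with luciferase-tagged ATAD5; 15.5 hr compound treatment at 37C.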

[3] = qHTS assay for small molecule disruptors of the mitochondrial membrane potential - cell viability (AID 720634; calls by dose curve;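 also: human HepG2 liver cancer cells; nearly all actives have a fitted effect of over 20% in size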); settings: HepG2 viability, ATP luminescence (CellTiter-Glo), 1 h; series mostly up to 83.2 µM
Summary of the method: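 Human hepatoma HepG2 cells were treated for 1 hr with test chemicals, then given m-MPI dye and CellTiter-Glo. Cell viability reflects luminescence proportional to cellular ATP.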

[4] = qHTS assay for small molecule disruptors of the mitochondrial membrane potential (AID 720635); settings: HepG2 mitochondrial membrane potential, Mito-MPS dye ratio; series mostly up to 83.2 µM; also: potency is read from the fitted curve at half-maximal effect
Summary of the method: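 Mitochondrial membrane potential tracked with Mito-MPS dye, red aggregates (ex 540/em 590 nm) against green monomers (ex 490/em 535 nm). Compound treatment 1 hr at 37C, dye 30 min in HepG2.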

[5] = qHTS assay to test for compound auto fluorescence at 535 nm (green) in HepG2 cells (AID 720675); settings: green autofluorescence 485/535 nm, 1 h; series mostly up to 91.3 µM
[6] = qHTS assay to test for compound auto fluorescence at 590 nm (red) in HEK293 cells (AID 720679); settings: red autofluorescence 540/590 nm; series mostly up to 91.3 µM
Summary of the method: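 Red autofluorescence, HEK293 cells: 2,000 cells/well; attach 4-5 hr 37C; add 23 nL cpd or DMSO; incubate o/n 37C 5% CO2; read Ex540/Em590; Rose Bengal sodium reference.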

[7] = qHTS assay to test for compound auto fluorescence at 535 nm (green) in HEK293 cells (AID 720680); settings: green autofluorescence 485/535 nm; series mostly up to 91.3 µM
[8] = qHTS assay to test for compound auto fluorescence at 460 nm (blue) in HEK293 cell free culture (AID 720681); settings: cell-free medium, autofluorescence 405/460 nm (blue); series mostly up to 91.3 µM
Summary of the method: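 Blue fluorescence (Ex 405/Em 460 nm, triamterene-equivalent) was read immediately after pin transfer of compound or DMSO into medium (DMEM, 10% FBS) without cells.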

[9] = qHTS assay to test for compound auto fluorescence at 535 nm (green) in HEK293 cell free culture (AID 720682); settings: cell-free medium, green autofluorescence 485/535 nm, stronger effect = higher value; series mostly up to 91.3 µM
Summary of the method: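 No cells present: wells hold DMEM supplemented with 10% FBS, into which compound or vehicle is pinned. Green emission is then recorded (485 nm excitation, 535 nm emission) and scaled to fluorescein.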

[10] = qHTS assay to test for compound auto fluorescence at 590 nm (red) in HEK293 cell free culture (AID 720683); settings: cell-free medium autofluorescence, Ex540/Em590 red; series mostly up to 91.3 µM
Summary of the method: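 Red-channel autofluorescence of compounds in culture medium (DMEM, 10% FBS), no cells, measured at 540/590 nm. Rose Bengal sodium is the reference fluorophore for equivalence.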

[11] = qHTS assay to test for compound auto fluorescence at 590 nm (red) in HepG2 cell free culture (AID 720684); settings: cell-free medium autofluorescence, red 540/590 nm; series mostly up to 91.3 µM
Summary of the method: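 Plate contents were MEM with 10% FBS plus test compound or DMSO, no cells. Fluorescence was recorded with 540 nm excitation and 590 nm emission.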

[12] = qHTS assay to test for compound auto fluorescence at 460 nm (blue) in HepG2 cell free culture (AID 720685); settings: Cell-free culture medium, blue autofluorescence 405/460 nm; series mostly up to 91.3 µM
Summary of the method: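 Compound (23 nL) or DMSO pinned into cell-free MEM with 10% FBS; blue fluorescence read at 405/460 nm excitation/emission, expressed as auto-fluorescence equivalency to triamterene.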

[13] = qHTS assay to test for compound auto fluorescence at 535 nm (green) in HepG2 cell free culture (AID 720686); settings: Cell-free medium, green autofluorescence 485/535 nm; series mostly up to 91.3 µM
[14] = qHTS assay to test for compound auto fluorescence at 460 nm (blue) in HepG2 cells (AID 720687); settings: autofluorescence 405/460 nm, 1 h; series mostly up to 91.3 µM
Summary of the method: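 Blue-channel autofluorescence (Ex/Em 405/460 nm, triamterene-equivalent) was measured after 1 hr compound exposure at 37 C, 5% CO2. Cells were HepG2, plated overnight at 37 C in MEM plus 10% FBS.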

[15] = molecular target: Glucocorticoid receptor (Homo sapiens) (UniProt P04150); assay: qHTS assay to identify small molecule agonists of the glucocorticoid receptor (GR) signaling pathway (AID 720691; active = well fitted activation curve with a large enough effect in the signal ratio in the repeat runs, not every such curve was filed as active; the % refers to the signal ratio); settings: GR-bla HeLa, beta-lactamase reporter ratio, 18 h; series mostly up to 62.4 µM
Summary of the method: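 Beta-lactamase reporter activity, read as fluorescence intensity, was measured in GR-bla HeLa cells exposed to compounds for 18 h at 37 C and then loaded with LiveBLAzer B/G FRET substrate for 2 h at room temperature.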

[16] = molecular target: Glucocorticoid receptor (Homo sapiens) (UniProt P04150); assay: qHTS assay to identify small molecule antagonists of the glucocorticoid receptor (GR) signaling pathway (AID 720692; active = well fitted inhibition curve with a large enough effect in the signal ratio in the repeat runs, not every such curve was filed as active; the % refers to the signal ratio; also: potency is read from the fitted curve at half-maximal effect); settings: GR-bla HeLa, beta-lactamase FRET ratio, dexamethasone-stimulated, 18 h; series mostly up to 58.5 µM
Summary of the method: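 Fluorescence from cleaved LiveBLAzer B/G FRET substrate reports GRE-driven beta-lactamase in HeLa cells; compounds are tested against 5 nM dexamethasone (final) over 18 h at 37 C, substrate incubation 2 h at room temperature.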

[17] = qHTS assay for small molecules that induce genotoxicity in human embryonic kidney cells expressing luciferase-tagged ATAD5 (AID 651632); settings: HEK293T ATAD5-luciferase induction, 16 h; series mostly up to 83.3 µM; also: nearly all actives have a fitted effect of over 15% in size
Summary of the method: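 Genotoxicity read-out via ATAD5-luciferase: HEK293T cells, 16 hr compound incubation at 37C, Amplite detection.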

[18] = qHTS assay to test for compound auto fluorescence at 590 nm (red) in HepG2 cells (AID 720674); settings: HepG2 autofluorescence, red 540/590 nm, 1 h; series mostly up to 91.3 µM
Summary of the method: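 We screened compounds on adherent HepG2 cells, incubating them for an hour at 37 C in 5% CO2 before reading emission at 590 nm under 540 nm excitation; values reflect equivalence to Rose Bengal sodium fluorescence.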

[19] = qHTS assay to test for compound auto fluorescence at 460 nm (blue) in HEK293 cells (AID 720678); settings: blue autofluorescence 405/460 nm; series mostly up to 91.3 µM
Summary of the method: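 Intrinsic compound fluorescence is recorded in live HEK293 cultures after overnight incubation at 37C, 5% CO2, using excitation 405 nm and emission 460 nm. Values are referenced to triamterene.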
% is scaled to controls: 0 for no effect and ±100 for the full control effect.

Chain of Glucocorticoid receptor (Homo sapiens) (P04150 whole entry, looked up): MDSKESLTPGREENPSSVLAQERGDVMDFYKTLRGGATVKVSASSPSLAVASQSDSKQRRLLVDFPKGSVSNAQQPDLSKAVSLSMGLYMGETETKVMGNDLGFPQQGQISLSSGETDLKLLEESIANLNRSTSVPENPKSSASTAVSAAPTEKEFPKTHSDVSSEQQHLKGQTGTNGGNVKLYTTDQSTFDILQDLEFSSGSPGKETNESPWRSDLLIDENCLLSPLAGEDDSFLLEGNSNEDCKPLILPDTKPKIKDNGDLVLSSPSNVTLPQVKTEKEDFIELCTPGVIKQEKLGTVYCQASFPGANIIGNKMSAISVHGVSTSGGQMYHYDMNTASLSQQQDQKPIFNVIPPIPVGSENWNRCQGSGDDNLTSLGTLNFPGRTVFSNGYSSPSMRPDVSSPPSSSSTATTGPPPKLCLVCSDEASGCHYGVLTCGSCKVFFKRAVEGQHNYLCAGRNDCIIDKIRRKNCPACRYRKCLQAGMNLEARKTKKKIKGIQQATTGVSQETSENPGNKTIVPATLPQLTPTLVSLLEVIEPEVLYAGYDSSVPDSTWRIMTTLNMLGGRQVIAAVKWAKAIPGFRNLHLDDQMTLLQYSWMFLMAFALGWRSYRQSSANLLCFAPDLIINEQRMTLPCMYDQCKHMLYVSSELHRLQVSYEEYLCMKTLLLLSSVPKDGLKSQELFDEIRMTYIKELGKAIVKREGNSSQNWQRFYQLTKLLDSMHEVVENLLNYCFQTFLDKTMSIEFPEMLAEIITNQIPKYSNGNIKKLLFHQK

CCc1cccc(N(C)C(N)=Nc2cccc3ccccc23)c1
inactive: Potency [1] | Potency [2] | Potency [3] | Potency [4] | outcome [5] | outcome [6] | outcome [7] | Potency [8] | outcome [9] | outcome [10] | outcome [11] | Potency [12] | outcome [13] | Potency [14] | Potency [15] | Potency [16]

CCCC1C(CC)=CC(CC)=CN1c1ccccc1 (stereo not given)
active: Potency [4] 54.5 µM | Potency [16] 49 µM
inactive: Potency [17] | Potency [2] | outcome [18] | outcome [6] | outcome [7] | Potency [8] | outcome [9] | outcome [10] | outcome [11] | Potency [12] | outcome [13] | Potency [15]

CN(C)CCOC1=Cc2ccccc2Sc2ccc(Cl)cc21
inactive: Potency [17] | Potency [3] | outcome [18] | outcome [5] | Potency [19] | outcome [6] | outcome [7] | Potency [8] | outcome [9] | outcome [10] | outcome [11] | outcome [13] | Potency [14] | Potency [15]

Cc1ccc(S(=O)(=O)NC2CCCCC2)cc1
active: Potency [4] 21.5 µM
inactive: Potency [17] | outcome [18] | outcome [5] | Potency [19] | outcome [6] | outcome [7] | Potency [8] | outcome [9] | outcome [10] | outcome [11] | Potency [12] | outcome [13] | Potency [14] | Potency [15] | Potency [16]

O=C(N/N=C/c1ccc([N+](=O)[O-])o1)c1ccc(O)cc1
active: Potency [4] 1.27 µM
inactive: Potency [17] | Potency [1] | fluorescence, relative to Rose Bengal [18] -0.334% [at 18.6 µM] | fluorescence, % of fluorescein control [5] -0.0853% [at 18.6 µM] | fluorescence, % of triamterene [19] 0.159% [at 18.6 µM] | fluorescence, % of fluorescent control [6] 0.101% [at 18.6 µM] | fluorescence, % of fluorescein [7] 0.0272% [at 18.6 µM] | fluorescence, % of fluorescent control [8] -0.307% [at 18.6 µM] | activity change [9] 0.0091% [at 18.6 µM] | fluorescence, % of fluorescent control [10] -0.537% [at 18.6 µM] | fluorescence, % of Rose Bengal [11] -0.154% [at 18.6 µM] | fluorescence, % of fluorescent control [12] -0.18% [at 18.6 µM] | fluorescence, % of fluorescein control [13] -0.0078% [at 18.6 µM] | fluorescence, % of fluorescent control [14] -0.0309% [at 18.6 µM] | Potency [15] | Potency [16]

CC1C2CC(CC2C2CCCC(O)C2)C1(C)C (stereo not given)
active: Potency [4] 27.3 µM
inactive: Potency [17] | Potency [2] | outcome [18] | outcome [5] | Potency [19] | outcome [6] | outcome [7] | Potency [8] | outcome [9] | outcome [10] | outcome [11] | Potency [12] | outcome [13]

Cc1oc(C)c(C(=O)Nc2ccccc2)c1C
inactive: Potency [17] | Potency [2] | outcome [18] | outcome [5] | outcome [6] | outcome [7] | Potency [8] | outcome [9] | outcome [10] | outcome [11] | Potency [12] | outcome [13] | Potency [15]
active: Potency [4] 27.3 µM

CSc1ccc(Oc2ccc(S(N)(=O)=O)cc2CN(C)C)cc1C
inactive: Potency [17] | outcome [18] | outcome [5] | Potency [19] | outcome [6] | outcome [7] | Potency [8] | outcome [9] | outcome [10] | outcome [11] | Potency [12] | outcome [13] | Potency [14] | Potency [15] | Potency [16]

CCCCCCCCCCCCCCC[C@H](O)[C@@H](N)CO
inactive: Potency [17] | Potency [2] | Potency [3] | outcome [18] | outcome [5] | outcome [6] | outcome [7] | Potency [8] | outcome [9] | outcome [10] | outcome [11] | Potency [12] | outcome [13] | Potency [14] | Potency [15]

CC(N)CN (stereo not given)
inactive: Potency [17] | Potency [1] | Potency [19] | outcome [7] | Potency [8] | outcome [9] | outcome [10] | outcome [11] | Potency [12] | outcome [13] | Potency [14] | Potency [15] | Potency [16]

CC(CCc1ccc2c(c1)OCO2)NN (stereo not given)
inactive: Potency [17] | Potency [2] | Potency [3] | Potency [4] | outcome [18] | outcome [5] | Potency [19] | outcome [6] | outcome [7] | Potency [8] | outcome [9] | outcome [10] | outcome [11] | Potency [12] | outcome [13] | Potency [14] | Potency [15] | Potency [16]

CCc1nn(CCCN2CCN(c3cccc(Cl)c3)CC2)c(=O)n1CCOc1ccccc1
inactive: Potency [17] | Potency [3] | outcome [18] | Potency [19] | outcome [6] | outcome [7] | Potency [8] | outcome [9] | outcome [10] | outcome [11] | Potency [12] | outcome [13]
26.6 µM (active) and inactive: Potency [1]

Cc1nccn1-c1ccc(Sc2cccc(C3(C(N)=O)CCOCC3)c2)cc1
inactive: Potency [1] | Potency [2] | Potency [3] | Potency [4] | outcome [18] | outcome [5] | Potency [19] | outcome [6] | outcome [7] | Potency [8] | outcome [9] | outcome [10] | outcome [11] | outcome [13] | Potency [14] | Potency [15]
active: Potency [16] 24.5 µM

CC(=O)Oc1ccc2c(c1)CC[C@@H]1[C@@H]2CC[C@]2(C)[C@@H](O)CC[C@@H]12
active: Potency [4] 8.41 µM
inactive: Potency [17] | Potency [2] | outcome [18] | outcome [5] | Potency [19] | outcome [6] | outcome [7] | Potency [8] | outcome [9] | outcome [10] | outcome [11] | Potency [12] | outcome [13] | Potency [14]

Cc1cc(C(=C2C=CC(=Nc3ccc(S(=O)(=O)O)cc3S(=O)(=O)O)C=C2)c2ccc(Nc3ccc(S(=O)(=O)O)cc3)cc2)ccc1N
inactive: Potency [17] | Potency [1] | Potency [3] | outcome [18] | outcome [5] | outcome [7] | Potency [8] | outcome [9] | outcome [10] | outcome [11] | outcome [13] | Potency [14] | Potency [15]

COCCOC
inactive: Potency [1] | Potency [3] | Potency [4] | outcome [18] | outcome [5] | outcome [6] | outcome [7] | Potency [8] | outcome [9] | outcome [10] | outcome [11] | Potency [12] | outcome [13] | Potency [14] | Potency [15] | Potency [16]
